Assay outcomes from PubChem.
ALDH1A1 block: blocks purified human ALDH1A1 activity; Potency, µM (top dose mostly 75.3 µM), for inactives: at the highest dose activity, negative = inhibition, usual class: inhibitors; AID 1030; 220,000 tested, 7.3% active; Purified ALDH1A1, NADH fluorescence, propionaldehyde substrate; P00352;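 also: potency is read from the fitted curve at half-maximal effect; plate controls were no enzyme wells and a reference inhibitor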
PNC assembly inh: perinucleolar compartment assembly inhibition; PC3M PTB-GFP, PNC prevalence imaging, 16 h; stronger effect = lower value; activity change (PNC), negative = inhibition, % at 10 µM; 140,000 tested, 3.1% active;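 active = readout at or below -70, meaning at least 70% loss of cells showing the perinucleolar compartment, a nuclear body marking cancer cells; inconclusive = readout between -30 and a set limit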;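 also: plate controls were DMSO wells for no effect and camptothecin positive control wells for full effect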
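Read-out is percentage of cells bearing a perinucleolar compartment, from automated 20x imaging of fixed, Hoechst-stained PC3M PTB-GFP cells. Cells were seeded 4 h, then exposed 16 h to compound (23 nl of library stock) in duplicate plates.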
HPGD inh: blocks human HPGD enzyme activity. purified HPGD, NADH fluorescence kinetic, PGE2 substrate. Potency, µM, inactives show at the top dose activity change, negative = inhibition, usual class: inhibitors. 150,000 tested, 4.3% active. AID 894; also: potency is read from the fitted curve at half-maximal effect
Target sequence (P15428 whole entry, looked up): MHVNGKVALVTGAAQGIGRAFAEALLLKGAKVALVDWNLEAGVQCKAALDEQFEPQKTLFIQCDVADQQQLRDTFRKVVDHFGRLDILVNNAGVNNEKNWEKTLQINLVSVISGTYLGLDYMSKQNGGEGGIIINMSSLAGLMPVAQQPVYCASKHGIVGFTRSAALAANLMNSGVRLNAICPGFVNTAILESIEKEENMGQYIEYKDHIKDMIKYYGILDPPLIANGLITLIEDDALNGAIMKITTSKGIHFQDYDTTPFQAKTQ
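NADH formation kinetics: reaction with 30 uM PGE2 and 1 mM NAD+ (final), 20 nM enzyme, Tris-HCl pH 8 with Tween 20, after 15 min compound preincubation at room temperature. Fluorescence change, last versus first of five reads.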
* marks the source's active call; other numbers are inactive results; u = inconclusive; x = not tested or not shown; [ ] = another dose, or the depositor's remark. An excerpt weighted towards active compounds, which were near 11% of everything screened. Unless noted, calls follow the shape of the dose curve; as a rule, active = well fitted inhibition curve with a large enough effect (not every such curve was filed as active); inconclusive = small, poorly fitted or top-dose-only effect, or another doubt; inactive = no such curve, though single readings can be large or run the other way. Unless noted, % is scaled to controls: 0 for no effect and ±100 for the full control effect.

SMILES	ALDH1A1 block	PNC assembly inh	HPGD inh
O=C(NCc1cccs1)c1cc(-c2ccccc2)nc2ccccc12	-0.4%	u	-13.1%
O=C(Cc1c(F)cccc1Cl)Nc1nc2ccccc2s1	-6.8%	x	x
O=C(Cn1nc(Cl)nc1Cl)c1ccc2c(c1)OCCO2	1.12µM*	54.1	-5.2%
Cc1noc(C)c1CSc1ccccc1C(=O)Nc1nccs1	18.9µM*	-16.8	-12.4%
COCCNC(=O)[C@H](C)[C@@H]1C[C@@]1(C)[C@@H](NC(=O)OCc1ccccc1)c1ccccc1	1.2%	x	-28.1%
COCCOC(=O)C1=C(C)NC(=O)NC1c1cccs1 (stereo unspecified)	3.8%	9.8	-12.6%
CCCCN(Cc1ccccc1)S(=O)(=O)c1cc(Br)cc2c1N(C(C)=O)C(C)C2 (stereo unspecified)	-1.3%	27.1	-9.8%
CC1c2nc3ccccc3n2C(CC(=O)NCc2ccccn2)C(=O)N1Cc1ccccc1 (stereo unspecified)	-5.6%	26.8	5.0%
C=CCN1C(=O)CN=C1Nc1cccc(C)c1	-2.4%	0.5	x
Cc1nnc(SCCn2c(N3CCN(C)CC3)nc3c2c(=O)[nH]c(=O)n3C)s1	9.2%	-10.6	-5.6%
c1ccc(CCNc2ncnc3c2nnn3Cc2ccccc2)cc1	2.9%	-5.1	-0.4%
Cc1ccc[n+](C(C)C(=O)Nc2ccc(C)c([N+](=O)[O-])c2)c1 (stereo unspecified)	2.0%	u	-9.5%
Cc1ccccc1NS(=O)(=O)c1ccc(N2CCCC2=O)cc1	3.1%	u	u
Cc1nnc(SCC(=O)Nc2nccs2)[nH]c1=O	-8.6%	-20.9	-12.5%
COc1ccc2cc(C(=O)N3CCOCC3)sc(=O)c2c1OC	9.1%	19.2	22.4µM*
CCOC(=O)C1CCN(C(=O)COc2ccc(Br)cc2)CC1	3.7%	-96.9*	-0.1%
COc1cc(/C=C2/C(=O)NN(c3cccc(F)c3)C2=O)ccc1OC(=O)c1ccco1	22.4µM*	-80.6*	3.98µM*
COc1cccc(C2NC(=O)NC(O)(C(F)(F)F)C2C(=O)c2cccnc2)c1OC (stereo unspecified)	11.2µM*	u	4.1%
COC(=O)C1C(=O)N2CCCSC2=C(C#N)C1c1cccs1 (stereo unspecified)	6.31µM*	-11.7	-6.7%
C/C(=N\NC(=S)Nc1cc(S(=O)(=O)N2CCOCC2)ccc1Cl)c1ccccc1F	-9.3%	u	-12.8%
CC(C)c1onc(C(=O)NC2CCCC2)c1[N+](=O)[O-]	-2.0%	x	x
O=C1N/C(=C/c2cccn2-c2ccc(F)cc2)C(=O)N1Cc1ccccc1	15.8µM*	26.6	-17.4%
O=C(/C=C/Nc1ccc(Br)cc1F)c1ccccc1	u	-18.4	-7.4%
CCO/N=C/c1ccc(OC)c(Oc2nc(OC)cc(OC)n2)c1	4.4%	x	x
COc1ccc(CNc2nc(SCC(=O)NCc3ccco3)nc3ccccc23)cc1	u	u	10µM*
SMILES	ALDH1A1 block	PNC assembly inh	HPGD inh
O=C(CCCc1nc2ccccc2s1)Nc1ccc(N2CCOCC2)cc1	8.0%	x	x
COc1cc(C2NC(=O)NC(C)=C2C(=O)Nc2cccc(C)c2C)cc(OC)c1OC (stereo unspecified)	6.4%	58.4	-7.3%
CC(C)NC(=O)c1cc2nc(-c3ccco3)cc(C(F)(F)F)n2n1	u	18.0	u
O=C(NCCc1nc2ccccc2[nH]1)c1ccc([N+](=O)[O-])cc1	5.0%	x	x
COc1ccc(-c2cnn3c4c(c(C)nc23)CCN4C(C)C)cc1OC	u	12.1	-6.3%
COc1ccccc1CNC(=S)NC1CCCCC1	-1.3%	x	x
COc1ccc(-c2cc(C(F)(F)F)nc(-n3ccnc3C)n2)cc1	u	4.1	u
Cc1ccc(S(=O)(=O)N(CCC#N)CCN2CCCC2)cc1	-9.9%	-24.8	-7.3%
O=S1(=O)C=C(SCc2cccc(Cl)c2)Nc2ccccc21	-9.5%	26.1	-3.6%
Cc1ccc(C(=O)NNC(=O)Cc2cccs2)cc1	8.3%	u	x
O=C(NC1CCCCCCC1)c1ccc2c(c1)N(Cc1ccc(F)cc1)C(=O)CS2=O (stereo unspecified)	-11.9%	-29.6	-4.4%
COc1ccc2c(=O)ccoc2c1	-12.7%	x	-21.2%
CCOc1ccc(/C=N/N(C)c2ccccc2)cc1OC	7.94µM*	8.6	-10.4%
S=C(Nc1ccccc1Cl)N(CCN1CCCCC1)Cc1ccco1	u	19.2	-7.5%
O=C(NC(=O)c1cccc(OC(F)(F)C(F)F)c1)OC1CCS(=O)(=O)C1 (stereo unspecified)	-0.5%	u	-6.3%
c1ccc(CCc2nn3c(Cn4cnc5ccccc54)nnc3s2)cc1	3.55µM*	6.7	15.8µM*
Cc1ccc(Cl)c(Nc2ccccc2C(=O)O)c1Cl	-9.2%	22.9	-7.8%
CCc1ccc(NC(=O)C(=O)NCC2CCCO2)cc1 (stereo unspecified)	2.9%	x	x
O=C(O)c1ccc(CSc2nc3ccccc3o2)cc1	9.9%	-1.9	28.2µM*
O=C(NCc1cccs1)C1CCCN(S(=O)(=O)c2cccs2)C1 (stereo unspecified)	-0.5%	-25.4	-10.3%
Cc1sc2nc(CSCC(=O)Nc3ccc(OC(F)F)cc3)[nH]c(=O)c2c1C	39.8µM*	x	x
Nn1c(=O)c2ccccc2n2c(SCc3ccc(C(F)(F)F)cc3)nnc12	22.4µM*	18.3	11.2µM*
Fc1ccc(CSc2nnc(-c3cccnc3)n2Cc2ccco2)cc1	-5.2%	-7.6	-17.4%
C=C1C(=O)OC2C[C@@]3(C)CCCC(C)C3=CC12 (stereo partly specified)	-11.1%	x	-9.4%
O=C(Nc1cccc2c1[nH]c1ccccc12)C(F)(F)F	10.4%	26.3	-12.7%
SMILES	ALDH1A1 block	PNC assembly inh	HPGD inh
CCCC(=O)c1ccc(N2CCCCC2)c(F)c1	-11.2%	x	x
C#CCSc1nnnn1-c1ccc(OCC)cc1	-15.5%	x	x
O=C(c1ccc(C#CC2(O)CCCCC2)cc1)N1CCN(C(c2ccccc2)c2ccccc2)CC1	25.1µM*	9.7	-15.9%
O=C(CSc1ncnc2c1oc1ccccc12)NC1CCCCC1	u	15.8	u
COc1ccc(Br)cc1CNC(=O)C1CCN(S(=O)(=O)N2CCCCC2)CC1	12.6µM*	77.7	-7.3%
CCOC(=O)CC1=NN(c2ccccc2)C(=O)C1	3.4%	x	x
CC(C)(C)c1ccc(Cn2nnc3c(=O)[nH]c(C4CCN(C(=O)Cc5cccs5)CC4)nc32)cc1	9.2%	23.7	-18.9%
COc1ccccc1NC(=O)C1C2C=CC(O2)C1C(=O)O (stereo unspecified)	u	-10.8	-11.1%
O=C(CSc1ncccn1)N1CCN(Cc2ccccc2)CC1	28.2µM*	u	-3.9%
C[C@H](CO)NC(=O)[C@H](C)[C@H]1C[C@]1(C)[C@H](NC(=O)OCc1ccccc1)c1ccccc1	22.4µM*	-4.5	-2.0%
O=C(Nc1nc(-c2ccncc2)cs1)c1ccco1	-6.6%	u	2.1%
CCOc1ccc2nc(NS(=O)(=O)c3ccc4c(c3)n(C)c(=O)n4C)sc2c1	u	16.1	25.1µM*
O=C1CC(N2CCC(c3nc4ccccc4[nH]3)CC2)C(=O)N1c1ccccc1F (stereo unspecified)	10µM*	x	x
Cc1ccc(CNC(=O)C2CCC(CNc3c(N4CCOCC4)c(=O)c3=O)CC2)cc1 (stereo unspecified)	2.0%	-21.6	u
CC(C)(C)c1ccc(OCC(=O)NCc2ccco2)c(Br)c1	17.8µM*	-14.9	-27.5%
O=C(O)/C(=C\c1cccc([N+](=O)[O-])c1)c1ccc(S(=O)(=O)N2CCCCC2)s1	3.98µM*	x	x
O=C(c1ccccc1)c1cc(F)c(N2CCOCC2)cc1Cl	0.5%	-26.3	20µM*
